# Results reported in PubChem BioAssay (NCATS).
# Inconclusive results are not listed. Entries that show only a call come without a potency. A number with no mark means an inactive call. Active and inactive are the calls of the source. Calls follow the shape of the dose curve; as a rule, active = well fitted curve in the direction sought with a large enough effect; inconclusive = small, poorly fitted or top-dose-only effect, or another doubt; inactive = no such curve, though single readings can be large; an effect the other way counts as inactive or inconclusive.
# How the values were obtained:
# [1] = molecular target: Cellular tumor antigen p53 (Homo sapiens) (UniProt P04637); test: Primary qHTS for small molecule compounds that upregulate eGFP-tagged delta133p53alpha (in N-terminal) cells. (AID 2060322); conditions: NCI-H358 eGFP-delta133p53alpha fluorescence, 24 h; activation: active compounds read high; also: nearly all actives have a fitted effect of over 75% in size; also: potency is read from the fitted curve at half-maximal effect;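 as to activation: cells pre-induced with doxycycline then dosed without doxycycline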
# In short: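 NCI-H358 cells pre-induced 24 h with 10 ng/ml doxycycline for eGFP-delta133p53alpha, plated dox-free and exposed 24 h at 37C to titrated compounds. Fixed, Hoechst-stained; gated GFP peak intensity by laser scanning cytometry, normalized to DMSO (0%) and 57.5 uM 5-azacytidine (100%).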
# [2] = molecular target: Aldehyde dehydrogenase, mitochondrial (Homo sapiens) (UniProt P05091); test: qHTS for Inhibitors of the Aldehyde Dehydrogenase Family (ALDH2) Primary screen (AID 2061308); conditions: ALDH2 enzyme inhibition qHTS, 1536-well; series mostly up to 56 µM; also: nearly all actives have a fitted effect of over 55% in size
# Cellular tumor antigen p53 (Homo sapiens), sequence (P04637 whole entry, looked up): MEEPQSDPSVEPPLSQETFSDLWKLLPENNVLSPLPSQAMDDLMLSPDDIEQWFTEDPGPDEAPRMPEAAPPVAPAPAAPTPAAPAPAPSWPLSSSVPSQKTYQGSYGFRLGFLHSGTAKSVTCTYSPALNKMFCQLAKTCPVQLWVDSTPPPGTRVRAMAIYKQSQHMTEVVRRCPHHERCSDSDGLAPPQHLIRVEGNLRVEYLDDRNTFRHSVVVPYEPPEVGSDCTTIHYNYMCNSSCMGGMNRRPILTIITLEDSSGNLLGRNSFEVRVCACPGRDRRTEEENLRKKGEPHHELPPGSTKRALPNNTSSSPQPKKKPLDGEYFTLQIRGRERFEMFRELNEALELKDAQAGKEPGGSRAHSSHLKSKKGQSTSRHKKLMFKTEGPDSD
SMILES,activation [1] [%],Potency [2],Potency [1]
COc1cc(/C=C/C(=O)O[C@H]2[C@H](O)[C@@H](CO)O[C@@]2(CO)O[C@H]2O[C@H](COC(=O)c3ccc(O)cc3)[C@@H](O)[C@H](O)[C@H]2O)cc(OC)c1OC,-19.8,inactive,
COc1cc(Nc2ccc([N+](=O)[O-])cc2C(=O)O)cc2ccccc12,-11.9,inactive,
CC(=O)N1CCc2ccc(O)c(OC3OC(COC4OCC(O)(CO)C4O)C(O)C(O)C3O)c2C1Cc1ccc(O)cc1 (stereo not given),-0.763,inactive,
COC1CC(OC2CCC3(C)C(=CCC4C3CCC3(C)C(C(C)O)CCC43O)C2)OC(C)C1OC1OC(C)C(OC2OC(COC3OC(COC4OC(CO)C(O)C(O)C4O)C(O)C(O)C3O)C(O)C(O)C2O)C(OC)C1O (stereo not given),-23.7,inactive,
O=C(/C=C/N1C[C@@H]2C[C@@H]1CN2c1ccccn1)c1ccccc1O,-4.33,inactive,
CC(=O)OC/C(=C/C(=O)O)CC[C@@H]1C(CO)=CC[C@@H]2C(C)(C)CCC[C@@]12C,2.29,inactive,
C=C1C(=O)O[C@H]2CC(=C)[C@H]3CC[C@@](C)(O)[C@@H]3CC12 (stereo not given in full),,inactive,15.1 µM (active)
C/C=C(\C)C(=O)OC1C(C)C2(O)C(C=C(CO)CC3(O)C(=O)C(C)=CC32)C2C(C)(C)C12OC(C)=O (stereo not given),8.93,inactive,
C/C=C/C1=CC2=C(CO1)C(=O)[C@](C)(O)[C@H](OC(=O)c1c(O)cc(OC)c(O)c1C)C2,3.82,inactive,
C/C=C1/CC2C(=O)Nc3cc(O)c(OC)cc3C(=O)N2C1 (stereo not given),-3.57,inactive,
C[C@@H]1O[C@@H](O[C@H]2[C@H](OC(=O)C34CCC(C)(C)CC3C3=CCC5C6(C)CC(O)C(O[C@@H]7O[C@H](CO)[C@@H](O)[C@H](O)[C@H]7O)C(C)(C(=O)O)C6CCC5(C)C3(CO)CC4)O[C@H](C)[C@H](O)[C@@H]2O)[C@H](O)[C@H](O)[C@H]1O[C@@H]1OC[C@@H](O)[C@H](O)[C@H]1O (stereo not given in full),-12.5,inactive,
COc1cc(/C=C/CO[C@@H]2O[C@H](CO)[C@@H](O)[C@H](O)[C@H]2O)cc(OC)c1O[C@@H]1O[C@H](CO)[C@@H](O)[C@H](O)[C@H]1O,0.893,inactive,
C[C@]1(C2CCCC2)Cc2cc(OCC(=O)O)c(Cl)c(Cl)c2C1=O,-3.67,inactive,
CC[C@@H]1[C@H]2CCCCN3C(=O)C[C@H]([C@@H]4[C@H]1OC(=O)[C@H]4C)[C@@H]23,-0.763,inactive,
OC[C@H]1O[C@@H](Oc2cc(O)cc(-c3cc4ccc(O[C@@H]5O[C@H](CO)[C@@H](O)[C@H](O)[C@H]5O)cc4o3)c2)[C@H](O)[C@@H](O)[C@@H]1O,-14.3,inactive,
COc1cc(/C=C/C(=O)OC[C@H]2O[C@@H](OC3CC(C)=C(C(=O)O)C(C)(C)C3)[C@H](O)[C@@H](O)[C@@H]2O)cc(OC)c1O (stereo not given in full),-16.8,inactive,
NC(=O)[C@@H]1CC[C@H](c2ccc(OCc3ccccc3F)cc2)N1,-11.6,inactive,
COc1cc(C2Oc3c(OC)cc(/C=C/C(=O)OC4CC(O)(C(=O)O)CC(O)C4O)cc3C2CO)ccc1O (stereo not given),-32.8,inactive,
COc1cc(/C=C/C(=O)O[C@H]2[C@@H]3C=CO[C@@H](O[C@@H]4O[C@H](CO)[C@@H](O)[C@H](O)[C@H]4O)[C@@H]3[C@@]3(CO)O[C@@H]23)ccc1O,-2.29,inactive,
O=C(O)c1ccnc2cc(-c3nc4ccccc4n3CCN3CCCCC3)sc12,-1.79,inactive,
O=C(/C=C/c1ccc(O)c(O)c1)OCc1ccccc1O[C@@H]1O[C@H](CO)[C@@H](O)[C@H](O)[C@H]1O,8.4,inactive,
C(#Cc1nc2ncccc2nc1OCCN1CCCC1)c1ccccc1,,inactive,6.75 µM (active)
C=C(C)Cn1c(SCC(=O)c2cccs2)nc2sc3c(c2c1=O)CCCC3,-5.73,inactive,
CC/C=C\C(O)C(O)C1=C(C)C(=O)C2(O1)C(=O)NC(OC)(C(=O)c1ccccc1)C2O (stereo not given),0.763,inactive,
CC[C@@H](Nc1c(Nc2cccc(C(=O)N(C)C)c2O)c(=O)c1=O)c1ccc(C)o1,-1.43,inactive,
